# PubChem BioAssay (NCI)
# Compounds without any hit were thinned out: in the full panel of roughly 83,000, 20% have a hit.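 Each cell line was grown in a 96-well plate and treated with one concentration of compound for 48 hours. Values below 10 were considered active.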 The source made the active and inactive calls.
# Tested on: SR leukemia
# Assay: NCI-60 one-dose screen, 48 h (100 = growth as untreated, 0 = no growth, -100 = all killed)
# Conditions: 10 µM unless noted
row,Structure (SMILES),growth
1,COc1cc(C(=O)O)c(O)c(C(C)(C)C)c1,119% (inactive)
2,CC1(C)OC2C(CO)OC(n3ccc(=O)[nH]c3=O)C2O1 (centres undefined),99.7% (inactive)
3,Cc1cccnc1NC1OC(=O)c2ccccc21 (centres undefined),93.8% (inactive)
4,NS(=O)(=O)c1cc(=O)[nH]c(=O)[nH]1,135% (inactive)
5,CCC1CCC(C)NC1 (centres undefined),109% (inactive)
6,Cc1ccc2[nH]c3ccccc3c2c1,79.6% (inactive)
7,C=C1C(=O)C2CCN1CC2,26.1% (inactive)
8,C=CCNC(=S)N/C=C(/C(=O)c1ccccc1)c1ccccc1,95.4% (inactive)
9,CCc1ccccc1C(=O)N(CC)CC,96.3% (inactive)
10,CN(C)CCOC(=O)Nc1ccc(Cc2ccc(NC(=O)OCCN(C)C)cc2)cc1,-39.4% [100 µM] (active)
11,CC(C)NC(=O)OCc1c(COC(=O)NC(C)C)c(-c2ccc(Cl)cc2)n2c1CCC2,2.94% (active)
12,Nc1ccc2c(c1)Cc1cc(N)c(N)cc1-2,82.2% (inactive)
13,CCOC(=O)C(=O)CC(=O)c1ccccc1,79.7% (inactive)
14,CCNc1ncnc2[nH]ncc12,143% (inactive)
15,COc1nc(Nc2cccc(C(F)(F)F)c2)nc(OC)n1,95% (inactive)
16,CC(=O)c1cccc(O)c1,90.6% (inactive)
17,CC(C)c1ccccc1NC(=O)N1CCC(C(C)C)CC1,92.4% (inactive)

# Tested on: RPMI-8226 leukemia
# Assay: as above
# Conditions: 10 µM unless noted
row,Structure (SMILES),growth
1,CC(=O)Nc1ccc(O)c(C)c1,105% (inactive)
2,O=C(c1cccc(C(=O)c2ccc3c4c(cccc24)C(=O)N(c2ccccc2)C3=O)c1)c1ccc2c3c(cccc13)C(=O)N(c1ccccc1)C2=O,72.4% (inactive)
3,Cc1ccc(S(=O)(=O)Oc2ccc3sc4c(CO)ccc(NCCN(C)C)c4c(=O)c3c2)cc1,-43.4% [100 µM] (active)
4,O=C1NC(=O)/C(=C\c2ccncc2)N1,103% (inactive)
5,O=C(c1ccccc1O)N1CCCC1,94.8% (inactive)
6,C1Cc2onc(-c3noc4c3CCC4)c2C1,113% (inactive)
7,O=S(=O)(O)c1ccc(O)c(C2CCCCC2)c1,105% (inactive)
8,CNc1ccccc1C(=O)N/N=C/C=C/c1ccccc1,25.1% (inactive)
9,O=C(O)CC1=CCCCC1,96.6% (inactive)
10,CC(C)c1ccc(C(=O)OCCCl)cc1,221% (inactive)
11,CCCCCCCCNC(=O)C(C)C,99.1% (inactive)
12,Cc1ccc(C)c2c1CCC2=O,84.1% (inactive)
13,CC1(C)CCC(C)(C)NC(=S)N1,96.4% (inactive)
14,COc1ccc(/C=N/NC(=O)COCC(=O)N/N=C/c2ccc(OC)cc2)cc1,101% (inactive)
15,Cc1ccccc1NC(=O)Oc1ccc(Cl)cc1C(=O)c1ccccc1,85.6% (inactive)
16,CC(=O)c1cccs1,110% (inactive)
17,CSc1cnc2ccccc2n1,109% (inactive)
18,CCCC(OC(C)=O)c1ccc2c(c1)OCO2 (centres undefined),107% (inactive)
19,CC(C)N(C(=O)c1ccccc1)C(C)C,105% (inactive)

row,Structure (SMILES),growth
1,O=C(O)c1ccc(OCc2ccccc2)cc1,97.5% (inactive)
2,COc1cc(C(=O)O)c(O)c(C(C)(C)C)c1,106% (inactive)
3,CC1(C)OC2C(CO)OC(n3ccc(=O)[nH]c3=O)C2O1 (centres undefined),103% (inactive)
4,Cc1cccnc1NC1OC(=O)c2ccccc21 (centres undefined),106% (inactive)
5,NS(=O)(=O)c1cc(=O)[nH]c(=O)[nH]1,118% (inactive)
6,CCC1CCC(C)NC1 (centres undefined),98.6% (inactive)
7,Cc1ccc2[nH]c3ccccc3c2c1,106% (inactive)
8,C=C1C(=O)C2CCN1CC2,93.8% (inactive)
9,C=CCNC(=S)N/C=C(/C(=O)c1ccccc1)c1ccccc1,101% (inactive)
10,CCc1ccccc1C(=O)N(CC)CC,103% (inactive)
11,CN(C)CCOC(=O)Nc1ccc(Cc2ccc(NC(=O)OCCN(C)C)cc2)cc1,16.8% [100 µM] (inactive)
12,CC(C)NC(=O)OCc1c(COC(=O)NC(C)C)c(-c2ccc(Cl)cc2)n2c1CCC2,93.4% (inactive)
13,Nc1ccc2c(c1)Cc1cc(N)c(N)cc1-2,101% (inactive)
14,CCOC(=O)C(=O)CC(=O)c1ccccc1,98.4% (inactive)
15,CCNc1ncnc2[nH]ncc12,73.9% (inactive)
16,COc1nc(Nc2cccc(C(F)(F)F)c2)nc(OC)n1,94.7% (inactive)
17,CC(=O)c1cccc(O)c1,105% (inactive)
18,CC(C)c1ccccc1NC(=O)N1CCC(C(C)C)CC1,105% (inactive)
